Results reported in PubChem BioAssay (NCATS).
Inconclusive results are not listed. A call without a number means that no potency is given here. Active and inactive are the calls of the source. The call rests on the fitted dose curve; in most records, active means well fitted activation curve with a large enough effect; inconclusive means small, poorly fitted or top-dose-only effect; inactive means flat fitted curve, though single readings scatter.

Experiment: Cellular Toxicity (caspase-3) Jurkat (AID 655);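 further: cells exposed to compound for 16 h at 37 °C before reading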
Settings: Jurkat caspase-3 activation, luminescence; series mostly up to 92.2 µM
Excerpt: NIH Chemical Genomics Center [NCGC]
NIH Molecular Libraries Screening Centers Network [MLSCN]
National Institutes of Environmental Health Sciences [NIEHS]
National Toxicology Program [NTP]
We have developed a 1536-well cell-based assay for quantitative high throughput screening (qHTS) against a number of cell lines to determine in vitro caspase 3/7 of small molecules. This particular assay uses the Jurkat cell line which is derived from human T cell leukemia.
NCGC Assay Protocol Summary:
The Caspase-Glo 3/7 assay (Promega) is a homogeneous method to measure caspase-3 and caspase-7 activities in cultured cells. The quantitation of caspase 3/7 activity is based on the cleavage of a peptide-aminoluciferin substrate. After caspase cleaves the substrate the free aminoluciferin is liberated and serves as the substrate of luciferase, which generates the light. The luminescent signal is proportional to amount of caspase 3/7 activity present.
Using the Caspase-Glo 3/7 assay, the amount of caspase 3/7 activity was measured in the Jurkat cell line with complete culture medium following compound treatment for 16 hours. The assay was performed in opaque white 1536-well plates. In the screen, tamoxifen and doxorubicin were used as positive controls. Library compounds were measured for their ability to cause the activation of caspase 3/7 in the cell line, as reflected by an increase in luminescence signal, in a concentration-dependent manner. Data were normalized to the controls for basal activity (DMSO only) and 100% stimulation (100 uM tamoxifen). AC50 values were determined from concentration-response data modeled with the standard Hill equation.
qHTS protocol for caspase 3/7 assay in Jurkat cells
[Step] [Parameter] [Value] [Description]
1. Reagent; 5 uL; 5000 Jurkat cells/well
3. Controls; 23 nL; Tamoxifen 0.23 uM to 100 uM & Doxorubicin 7.0 pM to 100 uM
4. Time; 16 hr; 37 °C incubation
5. Reagent; 5 uL; Caspase-Glo 3/7 reagent
6. Time; 20 min; Room Temperature
7. Detection; Luminescence; Viewlux plate reader
Keywords: caspase 3/7, apoptosis, Jurkat cell line, luminescence, NTPHTS, NTPHTS_NCGC, NIEHS, EPA, DSSTox, MLSMR, MLSCN, NIH Roadmap, qHTS, NCGC
Potency means the concentration at half of the fitted maximal effect.

SMILES	Potency
NCCO	inactive
Nc1ccc(O)c(C(=O)O)c1	inactive
Nc1ccc([N+](=O)[O-])cc1O	inactive
O=c1cc(-c2ccccc2)oc2ccccc12	inactive
O=C1CN(/N=C/c2ccc([N+](=O)[O-])o2)C(=O)N1	inactive
Nc1nc2ccc([N+](=O)[O-])cc2s1	inactive
O=C(O)/C=C\C(=O)O	inactive
CN1CCC[C@H]1c1cccnc1	inactive
Nc1ccc(O)c([N+](=O)[O-])c1	inactive
Oc1ccccc1O	inactive
CCCOC(=O)c1ccc(O)cc1	inactive
CN(C)CCC(c1ccc(Cl)cc1)c1ccccn1 (configuration not stated)	inactive
CCCCCCCCCCCCCCCCCC(=O)O	inactive
CC1(C)S[C@@H]2[C@H](NC(=O)[C@H](N)c3ccccc3)C(=O)N2[C@H]1C(=O)O	inactive
C#C[C@]1(O)CC[C@H]2[C@@H]3CCc4cc(O)ccc4[C@H]3CC[C@@]21C	inactive
S=c1[nH]c2ccccc2s1	inactive
O=C(O)c1cc(O)c(O)c(O)c1	inactive
COc1cc(CNC(=O)CCCC/C=C/C(C)C)ccc1O	inactive
c1ccc2sc(SSc3nc4ccccc4s3)nc2c1	inactive
c1cnc2c(c1)ccc1cccnc12	6.31 µM (active)
CN(C)c1ccc(N=NS(=O)(=O)O)cc1	inactive
CC(C)NCC(O)COc1cccc2ccccc12 (configuration not stated)	inactive
